From PubChem BioAssay (EPA / NIEHS)
Where a structure was tested more than once in an assay, its records may differ in their call. Activity calls are given as the source filed them. The calls were made as follows: active = hit-call score of the fitted dose curve at least 0.9, where 1 is the maximum; inactive = score below 0.9.

What follows are molecules tested on Interleukin-1 alpha (IL1a), IL1A (gene 3552) (assay: BSK_LPS_IL1a: BioMAP Diversity Plus: LPS Assay for Interleukin-1 alpha (IL1a) Biomarker Activity (AID 2283080)). Details: primary human HUVEC with PBMC; actives raise or lower the signal.
Procedure: BSK_LPS is a cell-based, multiplexed-readout assay that uses umbilical vein endothelium and peripheral blood mononuclear cells, a human vascular primary cell co-culture, with measurements taken at 24 hours after chemical dosing in a 96-well plate.BSK_LPS_IL1a is an assay component measured in the BSK_LPS assay. It measures IL-a antibody related to regulation of gene expression using ELISA technology.Data from the assay component BSK_LPS_IL1a was analyzed into 1 assay endpoint. This assay endpoint, BSK_LPS_IL1a, was analyzed with bidirectional fitting relative to DMSO as the negative control and baseline of activity. Using a type of binding reporter, gain or loss-of-signal activity can be used to understand changes in the signaling as they relate to the gene IL1A. Furthermore, this assay endpoint can be referred to as a primary readout, because this assay has produced multiple assay endpoints where this one serves a signaling function. To generalize the intended target to other relatable targets, this assay endpoint is annotated to the cytokine intended target family, where the subfamily is interleukins.
The levels of cell surface (or secreted, indicated by the prefix "s") biomarker endpoints were measured by ELISA. Overt cytotoxicity to cells in confluent adherent cultures (all systems other than the BT system) was assessed by measuring total protein levels using sulforhodamine B (SRB) staining in parallel cultures at the time of biomarker measurements, indicated as SRB endpoints. For proliferation assays for adherent cell types, individual cell types are cultured at sub-confluence and relative cell numbers quantified by SRB staining at time points optimized for each system (48 h: 3C and CASM3C systems; 72 h: BT and HDF3CGF systems; 96 h: SAg system). SRB was performed by staining cells with 0.1% SRB after fixation with 10% TCA and reading wells at 560 nm.Viability and proliferation of PBMC (T cells) was quantified by Alamar Blue reduction for the SAg and BT systems. For PBMC viability (referred to as PBMC Cytotoxicity within the assay endpoint names), cells were plated (75,000/well in a 96-well plate) and then chemical samples added for 1 h before addition of activators, SEB and TSST-1 (20 ng/mL final concentration each). Cells were incubated for 90 h. Then, Alamar Blue (20 uL/well) (Invitrogen, Cat DAL1100) was added for 6 h, and the plates were read with a fluorescence microplate reader at 546/580 nm (excitation/emission). For PBMC proliferation, cells were plated and activated as above but incubated for only 16 h prior to addition of Alamar Blue. Plates were read after 6 h.

outcome, inactive:
Oc1cccc2ccccc12
COc1cc(CNC(=O)CCCC/C=C/C(C)C)ccc1O
O=[N+]([O-])c1cc(S(=O)(=O)Nc2ccccc2)ccc1Nc1ccccc1
CCC[Si](OC(C)=O)(OC(C)=O)OC(C)=O
COc1ccccc1Oc1c(NS(=O)(=O)c2ccc(C(C)(C)C)cc2)nc(-c2ncccn2)nc1OCCO
CCCCCCCCCC/C=C/C1CC(=O)OC1=O (stereo not drawn)
Sc1nc2ccccc2s1
Cc1cccnc1
COC(=O)/C=C\C(=O)OC
OC(C(F)(F)F)(C(F)(F)F)C(O)(C(F)(F)F)C(F)(F)F
CC(C)C1OCCN1CCOC(=O)NCCCCCCNC(=O)OCCN1CCOC1C(C)C (stereo not drawn)
C1CN(CCOCCN2CCOCC2)CCO1
CC[N+](CC)(CC(=O)Nc1c(C)cccc1C)Cc1ccccc1 (tested in a mixture with another compound)
CCCCC(CC)COC(=O)C=Cc1ccc(OC)cc1 (stereo not drawn)
Cc1cc(-n2nc3ccc(Cl)cc3n2)c(O)c(C(C)(C)C)c1
CCC(C)=NO
CN(C)Cc1cc(C(C)(C)C)c(O)c(C(C)(C)C)c1
COc1ccc(C(=O)c2ccccc2O)c(O)c1
CN(C)CCC(c1ccc(Cl)cc1)c1ccccn1 (stereo not drawn)
Cc1c(C(N)=O)cc([N+](=O)[O-])cc1[N+](=O)[O-]
CC[N+](CC)(CC(=O)Nc1c(C)cccc1C)Cc1ccccc1
CCCCCCC(O)CCCCCCCCCCC(=O)OC (stereo not drawn)
O=C(C(=O)c1ccccc1)c1ccccc1

AC50, active:
CN(C)c1ccc(C(c2ccccc2)c2ccc(N(C)C)cc2)cc1 34.7 µM
CC(C)CC(=O)CC(C)CC(C)C (stereo not drawn) 35 µM
COc1ccccc1Oc1c(NS(=O)(=O)c2ccc(C(C)(C)C)cc2)nc(-c2ncccn2)nc1OCCO 10.4 µM
CCCCCCCCCCCCCCCCCC[N+](C)(C)C 1.22 µM
CCCCCCCCCCC1CO1 (stereo not drawn) 31.8 µM
